PubChem BioAssay (NCI)
About 79,000 compounds went through this panel and 15% of them were active in at least one assay; those are over-represented in the sample as a whole. Activity calls are given as the source filed them. No stated cut-off is given here; in the data, active means growth inhibition above about 70%; inactive means the rest.

Experiments:
[1] = NCI Yeast Anticancer Drug Screen. Data for the rad52 strain (AID 147);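 further: 0% = growth of vehicle-treated control cultures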; details: S. cerevisiae rad52 mutant growth inhibition, stronger effect = higher value
Summary of the method: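 Screen used a yeast mutant impaired in DNA repair. After compound exposure, growth was measured. Values reflect inhibition compared with vehicle-treated cells.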

[2] = NCI Yeast Anticancer Drug Screen. Data for the wt1 strain (AID 149);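 further: 0% = growth of vehicle-treated wt1 cultures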; details: S. cerevisiae wt1 strain (SPY 50644) growth inhibition, stronger effect = higher value
Summary of the method: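 Measured: growth of wt1 yeast under compound versus vehicle treatment, reported as inhibition.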

[3] = NCI Yeast Anticancer Drug Screen. Data for the rad50EPP+ strain (AID 151);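 further: 0% = growth of vehicle-treated control cultures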; details: S. cerevisiae rad50 mutant strain, stronger effect = higher value
Summary of the method: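 Exposing the rad50EPP+ strain to each compound, growth was compared with vehicle-only cultures to give inhibition.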

[4] = NCI Yeast Anticancer Drug Screen. Data for the mgt1 strain (AID 153); details: S. cerevisiae mgt1 mutant growth inhibition, stronger effect = higher value
Summary of the method: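 Genetically defined yeast (mgt1) treated with compound; inhibition of growth expressed against vehicle-treated controls.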

[5] = NCI Yeast Anticancer Drug Screen. Data for the rad50 strain (AID 155);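 further: 0% = growth of vehicle-only cultures of the same strain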; details: S. cerevisiae rad50 strain growth inhibition, stronger effect = higher value
Summary of the method: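 Growth of the mutant yeast was measured after compound exposure and referenced to vehicle-treated cultures.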

[6] = NCI Yeast Anticancer Drug Screen. Data for the mec2-1 strain (AID 157); details: S. cerevisiae mec2-1 strain, stronger effect = higher value
Summary of the method: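 Readout is yeast growth inhibition, normalised to vehicle-treated controls, in the mec2-1 strain exposed to compound.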

[7] = NCI Yeast Anticancer Drug Screen. Data for the rad14 strain (AID 159);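 further: 0% = growth of vehicle-treated control cultures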; details: S. cerevisiae rad14 strain growth inhibition, stronger effect = higher value
Summary of the method: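 Here, inhibition of yeast growth was measured after compound exposure, using a strain with a genetic defect in DNA damage repair and vehicle-treated cultures as the reference.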

[8] = NCI Yeast Anticancer Drug Screen. Data for the CLN2oe strain (AID 163);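 further: 0% = growth of vehicle-only control cultures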; details: S. cerevisiae CLN2oe strain, stronger effect = higher value
Summary of the method: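 Values reflect how much compound exposure reduced yeast growth, referenced to vehicle-exposed cells. Assay organism is a strain with a defined genetic change affecting cell-cycle control.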

[9] = NCI Yeast Anticancer Drug Screen. Data for the cln2 rad14 strain (AID 165);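 further: 0% = growth equal to vehicle treated cultures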; details: S. cerevisiae cln2 rad14 strain, stronger effect = higher value
Summary of the method: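 Relative to vehicle controls, growth inhibition of compound-treated cln2 rad14 yeast was recorded.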

[10] = NCI Yeast Anticancer Drug Screen. Data for the bub3 strain (AID 167); details: S. cerevisiae bub3 mutant strain, stronger effect = higher value
Summary of the method: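 Whole-cell yeast assay. The mutant strain was incubated with compounds, and growth inhibition was determined by comparison with vehicle-treated cells.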

[11] = NCI Yeast Anticancer Drug Screen. Data for the wt2 strain (AID 169);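 further: 0% = growth of vehicle-treated yeast cultures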; details: S. cerevisiae wt2 strain growth inhibition, stronger effect = higher value
Summary of the method: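 Values express reduction in yeast growth under compound treatment, referenced to vehicle-treated cells.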

[12] = NCI Yeast Anticancer Drug Screen. Data for the mlh1 strain (AID 171);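 further: 0% = growth of vehicle-treated control cultures of the same strain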; details: S. cerevisiae mlh1 strain growth inhibition, stronger effect = higher value
Summary of the method: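 Steps: expose the defined-mutant yeast strain to compound; expose a parallel culture to vehicle; measure growth; express compound effect as inhibition relative to the vehicle culture.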

[13] = NCI Yeast Anticancer Drug Screen. Data for the sgs1 strain (AID 173);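 further: 0% = growth of vehicle-only control cultures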; details: S. cerevisiae sgs1 mutant, stronger effect = higher value
Summary of the method: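 Treat defined-mutant yeast with compound; measure growth; calculate inhibition relative to vehicle-treated cells.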

[14] = NCI Yeast Anticancer Drug Screen. Data for the mlh1 rad18 strain (AID 175); details: S. cerevisiae mlh1 rad18 strain growth inhibition, stronger effect = higher value
Summary of the method: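 Test agents were incubated with a yeast strain of defined genotype (DNA damage repair defect). Inhibition of growth was derived by comparison with vehicle-exposed cultures.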

[15] = NCI Yeast Anticancer Drug Screen. Data for the rad18 strain (AID 177); details: S. cerevisiae rad18 mutant growth inhibition, stronger effect = higher value
Summary of the method: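 A genetically defined yeast mutant impaired in DNA damage repair was treated with test compounds, then its growth was measured against cultures receiving vehicle alone.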

[16] = at 5.0 µM (retest, dose inferred, filed as 0.5)
[17] = at 50.0 µM (retest, dose inferred, filed as 5.0)

Measured: growth inhibition

O=[N+]([O-])c1cc(Cl)cnc1Br
active: [1]; at 11.0 µM 75% | [1]; at 33.0 µM 92% | [1]; at 100.0 µM 97% | [3]; at 3.7 µM 71% | [3]; at 11.0 µM 88% | [3]; at 33.0 µM 96% | [3]; at 100.0 µM 98% | [5]; at 11.0 µM 81% | [5]; at 33.0 µM 90% | [5]; [17] 82% | [5]; at 50.0 µM 88.5% | [5]; at 100.0 µM 98% | [6]; at 33.0 µM 85% | [6]; [17] 70% | [6]; at 50.0 µM 76.7% | [6]; at 100.0 µM 88% | [13]; at 100.0 µM 82% | [15]; at 100.0 µM 87%
inactive: [1]; at 1.2 µM 23% | [1]; at 3.7 µM 46% | [2]; at 1.2 µM 1% | [2]; at 3.7 µM 4% | [2]; at 11.0 µM 7% | [2]; at 33.0 µM 8% | [2]; at 100.0 µM 20% | [3]; at 1.2 µM 35% | [4]; at 1.2 µM 2% | [4]; at 3.7 µM 1% | [4]; at 11.0 µM 4% | [4]; at 33.0 µM 12% | [4]; at 100.0 µM 19% | [5]; at 1.2 µM 28% | [5]; at 3.7 µM 47% | [5]; [16] -49% | [6]; at 1.2 µM 6% | [6]; at 3.7 µM 43% | [6]; [16] 22% | [6]; at 11.0 µM 69% | [7]; at 1.2 µM 4% | [7]; at 3.7 µM 1% | [7]; at 11.0 µM 10% | [7]; at 33.0 µM 14% | [7]; at 100.0 µM 31% | [8]; at 1.2 µM -4% | [8]; at 3.7 µM -1% | [8]; at 11.0 µM 4% | [8]; at 33.0 µM 4% | [8]; at 100.0 µM 8% | [9]; [16] -56% | [9]; [17] -74% | [9]; at 50.0 µM 3.2% | [10]; at 1.2 µM -8% | [10]; at 3.7 µM -10% | [10]; [16] -74% | [10]; at 11.0 µM -6% | [10]; at 33.0 µM -2% | [10]; [17] -70% | [10]; at 50.0 µM -8.3% | [10]; at 100.0 µM 30% | [11]; at 1.2 µM 0% | [11]; at 3.7 µM 1% | [11]; at 11.0 µM 2% | [11]; at 33.0 µM 5% | [11]; at 100.0 µM 20% | [12]; at 1.2 µM 6% | [12]; at 3.7 µM 8% | [12]; at 11.0 µM 6% | [12]; at 33.0 µM 12% | [12]; at 100.0 µM 27% | [13]; at 1.2 µM 14% | [13]; at 3.7 µM 25% | [13]; at 11.0 µM 30% | [13]; at 33.0 µM 40% | [14]; [16] -109% | [14]; [17] -48% | [14]; at 50.0 µM 28.1% | [15]; at 1.2 µM 6% | [15]; at 3.7 µM 10% | [15]; at 11.0 µM 18% | [15]; at 33.0 µM 35%
